Assay results published in PubChem BioAssay (EPA / NIEHS).
Several values for one entry are separate records, joined by “and”; a condition that tells them apart may be missing. Identical values can stand only once. Records with an inconclusive call do not appear. Activity calls are given as the source filed them. How the source made its calls, unless noted: active means hit-call score of the fitted dose curve at least 0.9, where 1 is the maximum; inconclusive means response in the unintended direction; inactive means score below 0.9.

Legend:
[1] = Tanguay_ZF_120hpf_CFIN_legacy: (Legacy) Oregon State University Tanguay Lab 120 Hour Post-fertilization zebrafish Assay for Caudal Fin Malformation (AID 2283649)
Method in brief: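 Binary presence or absence of caudal fin malformation at 120 hpf, read by brightfield microscopy, with DMSO as baseline. Larvae came from 5D wild-type embryos exposed statically from 6 hpf at 28C after pronase dechorionation.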

[2] = Tanguay_ZF_120hpf_PIG_legacy: (Legacy) Oregon State University Tanguay Lab 120 Hour Post-fertilization zebrafish Assay for Pigmentation Malformation (AID 2283650)
Method in brief: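 Pigment malformation recorded as a binary call at 120 hpf in zebrafish (Tropical 5D) exposed singly from 6 hpf after pronase dechorionation. Static, sealed, 28C exposure, 0.64% DMSO; mortality excludes scoring; positive-direction fit against DMSO.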

[3] = Tanguay_ZF_120hpf_CIRC_legacy: (Legacy) Oregon State University Tanguay Lab 120 Hour Post-fertilization zebrafish Assay for Circulatory Malformation (AID 2283651)
Method in brief: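 Embryos are dechorionated at 4 hpf, plated one per well at 6 hpf, then held under static exposure at 28C until 120 hpf. Malformations are recorded as binary calls; mortality excludes other endpoints.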

[4] = Tanguay_ZF_120hpf_NC_legacy: (Legacy) Oregon State University Tanguay Lab 120 Hour Post-fertilization zebrafish Assay for Notochord and Tail Malformation (AID 2283656)
Method in brief: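 Binary scoring of notochord distortion by brightfield microscopy; embryos dying were not scored. Wild-type Tropical 5D embryos, chorion removed, exposed singly and statically from 6 to 120 hpf, 28C, sealed, 0.64% DMSO.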

[5] = Tanguay_ZF_120hpf_TR_legacy: (Legacy) Oregon State University Tanguay Lab 120 Hour Post-fertilization zebrafish Assay for Touch Response (AID 2283667)
Method in brief: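 Binary touch-response endpoint in larvae at 120 hpf after static waterborne exposure from embryo stage (28°C, 0.64% DMSO vehicle, 5 uM trimethyltin chloride as positive control); embryos dead at 24 or 120 hpf excluded; fitted as gain versus DMSO.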

[6] = system: Thyroperoxidase (TPO), gene 54314; assay: CCTE_Simmons_AUR_rTPO: CCTE's Amplex UltraRed Assay for Thyroperoxidase (TPO) Inhibition, Simmons Lab (AID 2283662);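 further: potency for loss of signal meaning inhibition of peroxidase activity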
Method in brief: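 Rat thyroid microsomes (5 ug protein) were incubated with test compound (8 concentrations, 5 nM–87.5 uM final, 0.5% DMSO), 25 uM Amplex UltraRed and 300 uM H2O2 in 200 mM phosphate buffer for 30 min at 37C in the dark; fluorescence read at 544/590 nm.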

[7] = CCTE_Simmons_CellTiterGLO_HEK293T: Viability Assessment in CCTE's Assays for Thyroperoxidase (TPO) Inhibition, Simmons Lab (AID 2283665);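 on AC50: cells exposed to compound for 24 h before readout; actives reduce ATP signal below DMSO vehicle meaning cytotoxicity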
Method in brief: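 Cells were seeded overnight, then exposed to an eight-point series up to 87.5 uM final for 24 hours. CellTiter-Glo reagent was added and luminescence read after 20 min, giving ATP-based viability versus DMSO.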

[8] = CCTE_Padilla_ZF_144hpf_TERATOSCORE: (Legacy) CCTE's 144 Hour Post-fertilization zebrafish Assay Teratoscore, Padilla Lab (AID 2283679; active means hit-call score of the fitted dose curve at least 0.9, where 1 is the maximum; inactive means score below 0.9;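 further: zebrafish embryos with chorions exposed by immersion from 6-8 hpf to 5 dpf with daily renewal; teratogenicity score from eye scoring of death hatching and malformations at 144 hpf; higher score means more developmental defects relative to DMSO baseline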)
Method in brief: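 Larvae scored by eye at 144 hpf for death, hatching and malformations after a day in clean Hanks'. Before that, daily-renewed exposure at 80 uM (0.4% DMSO, 26C) from roughly 6-8 hpf through 5 dpf, 4 embryos per chemical.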

[9] = system: Thyroperoxidase (TPO), gene 445522; assay: CCTE_Simmons_GUA_TPO: CCTE's Guaiacol Assay for Thyroperoxidase (TPO) Inhibition, Simmons Lab (AID 2283750)
Method in brief: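 Porcine thyroid microsomes (25 ug) in 200mM potassium phosphate, preincubated 30 s at 37C with compound (8 concentrations, 5 nM–87.5 uM) and 35mM guaiacol; 1mM H2O2 starts reaction. Absorbance change at 450nm over first 80 s; loss of signal versus DMSO, three replicates.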

[10] = read-out: kallikrein-3 (KLK3), KLK3 (gene 354); assay: LTEA_HepaRG_KLK3: Life Technologies and Expression Analysis (LTEA) Assay for kallikrein-3 (KLK3) using HepaRG (AID 2283652; active means hit-call score of the fitted dose curve at least 0.9, where 1 is the maximum; inactive means score below 0.9); settings: mRNA level, 48 h; actives raise or lower the signal
Method in brief: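 KLK3 transcript levels were measured by TaqMan qRT-PCR with normalisation to three housekeeping genes. HepaRG cultures received chemicals for 48 h at up to 100 uM (half-log, 8 points, 0.5% DMSO vehicle), fitted in both directions against DMSO.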

[11] = read-out: solute carrier (SLC22A6), SLC22A6 (gene 9356); assay: LTEA_HepaRG_SLC22A6: Life Technologies and Expression Analysis (LTEA) Assay for solute carrier (SLC22A6) using HepaRG (AID 2283653; active means hit-call score of the fitted dose curve at least 0.9, where 1 is the maximum; inactive means score below 0.9); settings: mRNA level, 48 h; actives raise or lower the signal
Method in brief: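 Read-out is SLC22A6 transcript level by qRT-PCR, normalised to three housekeeping genes and fitted for gain or loss relative to 0.5% DMSO vehicle. Human HepaRG cells received chemicals at up to 100 uM for 48 h.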

[12] = read-out: solute carrier (SLC10A1), SLC10A1 (gene 6554); assay: LTEA_HepaRG_SLC10A1: Life Technologies and Expression Analysis (LTEA) Assay for solute carrier (SLC10A1) using HepaRG (AID 2283657; active means hit-call score of the fitted dose curve at least 0.9, where 1 is the maximum; inactive means score below 0.9); settings: mRNA level, 48 h; actives raise or lower the signal
Method in brief: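 SLC10A1 transcript measured by TaqMan qRT-PCR, housekeeping-normalised, after 48 h chemical treatment of human HepaRG cells. Eight concentrations (half-log, max 100 uM, 0.5% DMSO vehicle) in duplicate; fitted bidirectionally against DMSO baseline.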

[13] = read-out: matrix metalloproteinase-1 (MMP1), MMP1 (gene 4312); assay: LTEA_HepaRG_MMP1: Life Technologies and Expression Analysis (LTEA) Assay for matrix metalloproteinase-1 (MMP1) using HepaRG (AID 2283658; active means hit-call score of the fitted dose curve at least 0.9, where 1 is the maximum; inactive means score below 0.9); settings: mRNA level, 48 h; actives raise or lower the signal
Method in brief: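 HepaRG, ~100,000 cells/well, 48 h pre-culture; serum-free induction medium; test chemical 8 conc (max 100 uM, half-log), duplicate, 48 h; 0.5% DMSO; qRT-PCR MMP1, housekeeping-normalized; gain/loss fit vs DMSO.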

[14] = read-out: Cytochrome P450 (CYP24A1_1), CYP24A1 (gene 1591); assay: LTEA_HepaRG_CYP24A1_1: Life Technologies and Expression Analysis (LTEA) Assay for Cytochrome P450 (CYP24A1_1) using HepaRG (AID 2283671; active means hit-call score of the fitted dose curve at least 0.9, where 1 is the maximum; inactive means score below 0.9); settings: mRNA level, 48 h; actives raise or lower the signal
Method in brief: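 Differentiated human HepaRG cells were exposed in duplicate for 48 h in serum-free induction medium to eight concentrations (top 100 uM, half-log steps, 0.5% DMSO). CYP24A1 mRNA was quantified by TaqMan qRT-PCR, normalized to ACTB, GAPDH and POLR2A, and fitted bidirectionally versus DMSO.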

[15] = CEETOX_H295R_MTT_cell_viability: Viability Assessment in the CeeTox HT-H295R MTT Assay (AID 2283718; active means hit-call score of the fitted dose curve at least 0.9, where 1 is the maximum; inactive means score below 0.9)
Method in brief: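 MTT reduction (0.5 mg/ml, 4 h at 37 C; absorbance at 570 and 650 nm) gave viability as background-corrected percent change versus controls. H295R cells had 48 h forskolin (10 uM) prestimulation, then 48 h chemical exposure at 0.1% DMSO.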

[16] = STM_H9_OrnithineISnorm_perc: Stemina devTOX quickPredict H9 human embryonic stem cell (hESC)-based Assay for Ornithine (ORN) Metabolite Biomarker, Normalized (AID 2283712; active means hit-call score of the fitted dose curve at least 0.9, where 1 is the maximum; inactive means score below 0.9;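 further: ornithine released into spent medium during last day measured by mass spectrometry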)
Method in brief: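 Ornithine secreted by H9 hESCs after 72h compound treatment (daily media/compound renewal) was quantified in final-day media by UPLC-HRMS. Values are isotope-standard-normalized, expressed relative to 0.1% DMSO, fitted in positive direction.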

[17] = STM_H9_CystineISnorm_perc: Stemina devTOX quickPredict H9 human embryonic stem cell (hESC)-based Assay for Cystine (CYSS) Metabolite Biomarker, Normalized (AID 2283713; active means hit-call score of the fitted dose curve at least 0.9, where 1 is the maximum; inactive means score below 0.9)
Method in brief: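 Cells are held undifferentiated and treated for 72h, receiving fresh medium with compound every 24h. Cystine secreted during the final day is quantified by UPLC-HRMS against a labeled spike-in, then expressed relative to the DMSO vehicle median.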

[18] = STM_H9_OrnCyssISnorm_ratio: Stemina devTOX quickPredict H9 human embryonic stem cell (hESC)-based Assay for Ornithine (ORN):Cystine (CYSS) Ratio (AID 2283714)
Method in brief: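 Ratio of internal-standard-normalized ornithine to cystine, measured by UPLC-HRMS in spent media from the last 24 h. H9 cells kept pluripotent, dosed 72 h with daily media and compound renewal; DMSO 0.1% serves as baseline.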

[19] = ArunA_NOG_NucleusCount: ArunA Biomedical's Neurite Outgrowth (NOG) Assay for Nucleus Count (AID 2283756)
Method in brief: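 Viable neuron count, from Hoechst nuclei passing size and intensity gates, imaged at 20x on differentiated H9-derived human neurons. Exposure lasted 48 h from seeding; activity was scored relative to DMSO.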

[20] = ArunA_NOG_NeuriteLength: ArunA Biomedical's Neurite Outgrowth (NOG) Assay for Neurite Length (AID 2283757)
Method in brief: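 Total neurite length per neuron, from traced βIII-tubulin-labelled processes longer than 10 um on viable Hoechst-gated cells, was scored as decrease from DMSO. Cells were hESC (H9)-derived neurons given 48 h chemical exposure immediately after seeding.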

Question: With N#Cc1cccnc1 as the molecule, how does the outcome [1] read?
Answer: inactive

Question: What about the outcome [2] of the same molecule?
Answer: inactive

Question: And the outcome [3]?
Answer: inactive

Question: And the outcome [4]?
Answer: inactive

Question: What about the outcome [5] of the same molecule?
Answer: inactive

Question: Which results are given for CCOP(=S)(OCC)SCS(=O)(=O)C(C)(C)C?
Answer: AC50 [6]: 43.8 µM (active); outcome [7]: inactive

Question: With Oc1cc(Cl)c(Cl)cc1Cl as the molecule, how does the outcome [1] read?
Answer: inactive

Question: And the outcome [2]?
Answer: inactive

Question: What about the outcome [3] of the same molecule?
Answer: inactive

Question: And the outcome [4]?
Answer: inactive

Question: And the outcome [5]?
Answer: inactive

Question: What about the AC50 [8] of the same molecule?
Answer: 5.5 µM (active)

Question: Which AC50 [6] does the source give for O=S1(=O)OC(c2cc(Br)c(O)c(Br)c2)(c2cc(Br)c(O)c(Br)c2)c2ccccc21 here?
Answer: 25.9 µM (active)

Question: What about the AC50 [7] of the same molecule?
Answer: 11.1 µM (active)

Question: Which results are given for O=C(O)C1(c2ccc3c(c2)OC[C@H](Cc2ccc(-c4ccccc4)cc2)[C@H]3O)CCCC1?
Answer: outcome [2]: inactive; outcome [3]: inactive; AC50 [6]: 33.4 µM (active); AC50 [7]: 13.3 µM (active); outcome [5]: inactive; AC50 [8]: 13.5 µM (active)

Question: With O=C(CBr)c1ccc(O)cc1 as the molecule, how does the AC50 [6] read?
Answer: 6.82 µM (active) and 5.72 µM (active)

Question: And the outcome [7]?
Answer: inactive

Question: What does the source list for COc1ccccc1N?
Answer: outcome [2]: inactive; outcome [3]: inactive; AC50 [6]: 0.39 µM (active); outcome [7]: inactive; outcome [5]: inactive; AC50 [9]: 33.2 µM (active)

Question: With O=C(NC(=O)c1c(F)cccc1F)Nc1ccc(Cl)cc1 as the molecule, how does the AC50 [6] read?
Answer: 25.4 µM (active)

Question: And the outcome [7]?
Answer: inactive

Question: With Clc1cccc(Cl)c1 as the molecule, how does the outcome [3] read?
Answer: inactive

Question: What does the source list for O=C1c2ccccc2C(=O)C1C(=O)C(c1ccccc1)c1ccc(Cl)cc1 (stereo unspecified)?
Answer: AC50 [6]: 32.4 µM (active); AC50 [7]: 36.4 µM (active)

Question: What does the source list for Cc1cc(C)cc(C)c1?
Answer: outcome [1]: inactive; outcome [2]: inactive; outcome [3]: inactive; outcome [10]: inactive; outcome [11]: inactive; outcome [12]: inactive; outcome [13]: inactive; outcome [5]: inactive; outcome [14]: inactive; outcome [15]: inactive

Question: Which outcome [1] does the source give for OCCN(CCO)CCO here?
Answer: inactive

Question: And the outcome [2]?
Answer: inactive

Question: And the outcome [3]?
Answer: inactive

Question: And the outcome [4]?
Answer: inactive

Question: What about the AC50 [16] of the same molecule?
Answer: 0.0236 µM (active)

Question: What about the outcome [17] of the same molecule?
Answer: inactive

Question: And the outcome [18]?
Answer: inactive

Question: What does the source list for O=C(N[C@H]1CN2CCC1CC2)c1ccc2c(c1)OCCO2?
Answer: outcome [1]: inactive; outcome [2]: inactive; outcome [3]: inactive; outcome [4]: inactive

Question: Which results are given for CCOc1ccc(N)cc1?
Answer: AC50 [6]: 1.75 µM (active); AC50 [7]: 28.4 µM (active)

Question: Which outcome [16] does the source give for Nc1ncn[nH]1 here?
Answer: inactive

Question: What about the outcome [17] of the same molecule?
Answer: inactive

Question: What about the outcome [19] of the same molecule?
Answer: inactive

Question: What about the outcome [20] of the same molecule?
Answer: inactive
